# VP16 counter = counter-screen for ROR gamma inhibitors: Gal4-VP16 reporter; AID 2546; Drosophila S2 Gal4-VP16 UAS-luciferase, luminescence, 20 h; Potency, µM (doses to about 53.6 µM), without a hit: at the top dose activity, negative = inhibition, most hits filed as inhibitors; 310,000 compounds, 3.5% hits;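 also: Gal4-VP16 expression switched on by copper sulfate through the metallothionein promoter; nearly all actives have a fitted effect of over 50% in size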
# RORgamma inh = blocks mouse ROR gamma transcriptional activity; P51450; Drosophila S2 Gal4-RORgamma UAS-luciferase reporter, 20 h; Potency, µM (series often up to 53.6 µM), inactives show at the highest dose activity change, negative = inhibition, most hits filed as inhibitors; 310,000 compounds, 5.4% hits; AID 2551; also: nearly all actives have a fitted effect of over 60% in size
# Target sequence (P51450 whole entry, looked up, the tested form may be a part): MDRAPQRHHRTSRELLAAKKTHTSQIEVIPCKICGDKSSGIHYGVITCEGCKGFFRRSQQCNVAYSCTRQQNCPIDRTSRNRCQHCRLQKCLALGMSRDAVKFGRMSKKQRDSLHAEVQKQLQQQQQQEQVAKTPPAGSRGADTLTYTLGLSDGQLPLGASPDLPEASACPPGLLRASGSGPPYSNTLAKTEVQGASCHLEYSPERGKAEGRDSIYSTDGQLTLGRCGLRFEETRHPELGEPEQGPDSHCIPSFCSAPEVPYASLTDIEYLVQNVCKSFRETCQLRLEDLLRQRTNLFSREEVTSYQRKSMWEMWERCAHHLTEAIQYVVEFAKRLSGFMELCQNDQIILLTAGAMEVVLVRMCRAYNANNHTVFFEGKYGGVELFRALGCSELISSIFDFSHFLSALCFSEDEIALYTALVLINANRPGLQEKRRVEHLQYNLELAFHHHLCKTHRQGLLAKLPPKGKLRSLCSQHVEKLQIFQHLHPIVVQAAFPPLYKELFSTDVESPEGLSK
#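 Schneider cells (Drosophila), stable Gal4 DBD–ROR gamma + UAS-luc; 1 hr cmpd preincubation; Cu2+ induction 700 uM final; 20 hr ambient; luminescence.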
# ALOX12 inh = ALOX12 (human) lipoxygenase inhibition; AID 1671190; 580,000 compounds, 1.1% hits; purified 12hLO, xylenol orange hydroperoxide absorbance; Potency, µM (titrated, usually from 108 µM), without a hit: at the top dose activity change, negative = inhibition, most hits filed as inhibitors; P18054
#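 Purified human 12hLO at 150 nM in 25 mM Hepes, 0.01% Triton X-100, pH 7.0, preincubated 15 min at room temperature with compound. Reaction started with 40 uM arachidonic acid, 30 min at room temperature. Hydroperoxide measured by Fe-xylenol orange, 573/405 nm absorbance ratio.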
# TDP1 cell noCPT = qHTS for Inhibitors of human tyrosyl-DNA phosphodiesterase 1 (TDP1): qHTS in cells in absence of CPT; AID 686978, 2013; 420,000 compounds, 15% hits; DT40 Tdp1-/- hTDP1 cells, no CPT, ATP luminescence, 48 h; Potency, µM (top dose mostly 46.2 µM), for inactives: at the top dose activity change, negative = growth inhibition, usual class: inhibitors; also: nearly all actives have a fitted effect of over 55% in size
#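 Camptothecin absent (DMSO only). Human TDP1-complemented DT40 knockout cells, 400 cells/well, 37 °C for minimum 48 hr; ATP measured via CellTiter-Glo, 30 min dark incubation, luminescence.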
# ELG1 repair inh = blocks ELG1-dependent DNA repair in HEK293T cells; HEK293T ELG1-luciferase reporter, luminescence, 16 h; DNA damage induced by 5-fluorouridine; Potency, µM (highest dose often 46.1 µM), without a hit: top-dose activity change, negative = inhibition, hits mostly inhibitors; 330,000 compounds, 2.3% hits; AID 504467; also: nearly all actives have a fitted effect of over 55% in size
#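 5-Fluorouridine DNA damage + compound/DMSO, 2,000 cells/well, 16 h, 37 °C/5% CO2. ONE-Glo, 30 min RT, luminescence. Readout = decrease in reporter signal.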
# DT40 TDP1 CPT = growth inhibition of DT40 Tdp1-/-;hTDP1 cells with camptothecin (screen for TDP1 inhibitors); Potency, µM (doses to about 46.2 µM), inactives show top-dose activity change, negative = growth inhibition, most hits filed as inhibitors; chicken DT40 Tdp1-/-;hTDP1 cells + 20 nM CPT, ATP luminescence, 48 h; 420,000 compounds, 12% hits; AID 686979; also: nearly all actives have a fitted effect of over 55% in size
#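 Chicken DT40 Tdp1-/- cells complemented with human TDP1, 400 cells/well, exposed to compounds plus 20 nM camptothecin for at least 48 h at 37 C; viability read as ATP content by CellTiter-Glo luminescence.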
# Starred values were filed as active, the others as inactive; ? = inconclusive; · = not tested or not shown; [ ] = dose if it differs, or a comment. Shown are actives, neighbours in structure and some others; about 15% of the full set was active somewhere. Calls follow the shape of the dose curve; as a rule, active = well fitted curve in the direction sought with a large enough effect; inconclusive = small, poorly fitted or top-dose-only effect, or another doubt; inactive = no such curve, though single readings can be large; an effect the other way counts as inactive or inconclusive. % is scaled to controls: 0 for no effect and ±100 for the full control effect; potency is read from the fitted curve at half-maximal effect.
SMILES,VP16 counter,RORgamma inh,ALOX12 inh,TDP1 cell noCPT,ELG1 repair inh,DT40 TDP1 CPT
O=C(CSc1ccc2nc(-c3ccccc3)cn2n1)Nc1ccccc1C(F)(F)F,·,·,-49%,?,·,-26%
Cn1c(=O)n(C)c2cc(S(=O)(=O)Nc3ccccc3C(=O)O)ccc21,-1%,-4%,0%,1%,7%,0%
CC(C)Oc1ccc(CNC(=O)c2ccc(NC(=O)c3nsc4ccccc34)cc2)cc1,·,·,2%,18µM*,·,21µM*
COc1cc(SC)ccc1C(=O)N1CCN(c2ccc(O)cc2)CC1,-17%,20%,-25%,9.2µM*,21µM*,?
N#Cc1ccc(-c2csc(NC(=O)c3ccc(S(=O)(=O)N4CCCCCC4)cc3)n2)cc1,·,·,-9%,·,·,·
O=C(CCc1cc2ccccc2[nH]c1=O)NCc1ccco1,·,·,28%,·,·,·
COc1cccc(OCc2nc3ncc(Br)cc3[nH]2)c1,-28%,41%,-7%,2.9µM*,?,4.1µM*
CC(=O)Nc1cccc(NC(=O)CSc2ccc(-c3sc(-c4ccccc4)nc3C)nn2)c1,·,·,-14%,5.8µM*,·,9.2µM*
COc1cc(/C=C/C(=O)Nc2cc(C(F)(F)F)ccc2Cl)cc(OC)c1OC,?,?,0%,26µM*,?,?
Cc1ccc(NC(=O)c2ccccc2NS(=O)(=O)c2ccc(Cl)s2)cc1,20µM*,?,?,15µM*,?,23µM*
CC1=C(O)C(=O)CO1,·,·,25µM*,·,·,·
S=C(NCC1CCCO1)Nc1ccc(Cl)c(Cl)c1 (stereo not drawn),?,3.5µM*,?,23µM*,7%,?
COc1ccc(C(C(=O)Nc2ccc3c(c2)OCCO3)n2c(=O)c(-c3ccco3)nc3ccccc32)cc1 (stereo not drawn),·,·,?,21µM*,·,12µM*
O=C1NC(=NCc2ccccc2)S/C1=C/c1ccc(O)cc1,-14%,-1%,?,12µM*,?,?
Cc1cccc(C2NC(c3cccc(C)c3)C([N+](=O)[O-])C(C)(C)C2[N+](=O)[O-])c1 (stereo not drawn),-3%,3%,-21%,16µM*,-16%,?
CCOC(=O)C1=CC[C@@H](c2ccccc2C(F)(F)F)N(S(=O)(=O)c2ccc(C)cc2)[C@H]1c1ccc(C#N)cc1,·,·,-21%,13µM*,·,15µM*
O=C(CCCN1C(=O)C(c2ccccc2)Oc2cccnc21)NCc1ccccc1Cl (stereo not drawn),-5%,21%,0%,?,-10%,?
CC1CCCCN1S(=O)(=O)c1ccc(C(=O)Nc2sc3c(c2C(N)=O)CC(C)(C)NC3(C)C)cc1 (stereo not drawn),·,·,-10%,?,·,26µM*
COc1cccc(-c2nnc(SCC(=O)N(C3CCCCC3)C3CCS(=O)(=O)C3)n2C)c1 (stereo not drawn),·,·,-13%,·,·,·
COc1ccccc1C(=O)Nc1cnc2sc3c(n2c1=O)CCC(C(C)(C)C)C3 (stereo not drawn),·,·,-3%,·,·,·
NN/C(=C\[N+](=O)[O-])Nc1ccc(Cl)cc1,-12%,?,35µM*,?,-2%,?
Cc1ccc(-c2nc(-c3ccccn3)no2)cc1,2µM*,0.89µM*,-10%,8.2µM*,?,7.3µM*
COc1ccc(C(NC(=O)C2CCN(Cc3ccc(Oc4ccccc4)cc3)CC2)c2ccccn2)cc1 (stereo not drawn),·,·,-16%,16µM*,·,16µM*
O=C(c1n[nH]c2ccccc12)N1C[C@@H](CO)[C@H](c2ccccn2)C1,·,·,50%,·,·,·
Cc1ccc(-n2c(-c3ccccc3)n[nH]c2=S)cc1,5.6µM*,3.2µM*,?,-13%,-2%,-1%
SMILES,VP16 counter,RORgamma inh,ALOX12 inh,TDP1 cell noCPT,ELG1 repair inh,DT40 TDP1 CPT
O=C(NN=Cc1c(O)ccc2ccccc12)C1CC1,·,·,-22%,5.2µM*,·,5.8µM*
Cn1cc(/C=C(\C#N)C(=O)Nc2ncc(Cc3ccc(Cl)cc3)s2)c2ccccc21,2.5µM*,2µM*,?,?,-16%,-23%
CN1CC[C@H]2CN(C(=O)c3cn(-c4ccccc4)nn3)C[C@@]2(C(=O)O)C1,·,·,-2%,·,·,·
CCOc1ccc(S(=O)(=O)Nc2ccc(C(=O)N/N=C/c3c(C)nn(-c4ccccc4)c3N3CCCC3)cc2)cc1,-3%,-11%,-3%,?,-26%,?
Cc1cc(OCC(=O)c2ccc3c(c2)N(CCCC(=O)NCC2CC2)C(=O)CO3)ccc1Cl,·,·,18%,·,·,·
CC(=O)CCS(=O)(=O)c1ccc(Oc2ccc(S(=O)(=O)CCC(C)=O)cc2)cc1,?,8.9µM*,-3%,8.2µM*,-12%,3.7µM*
CCCCOc1ccc(C(O)C(CN2CCOCC2)c2ccccc2)cc1 (stereo not drawn),0%,20%,3%,-15%,0%,-22%
CCN(Cc1ccccc1)c1ccc(/C=C/c2ccnc3ccccc23)cc1,·,·,·,11µM*,·,?
CCOCCn1c(-n2nc(C)cc2C)nc2c1c(=O)n(CC)c(=O)n2C,·,·,0%,·,·,·
O=C(Nc1ccccc1OC(=O)c1ccccc1)c1ccccc1,·,·,7%,29µM*,·,?
Cc1nn2c(N3CCCC3)cc(C(C)C)nc2c1-c1ccccc1,-2%,14µM*,0%,?,12%,?
Cc1cn2nnc(C(=O)N3CCC(C(=O)Nc4cccc(F)c4)CC3)c2c(=O)[nH]1,·,·,31%,·,·,·
Cc1ccc(NC(=S)NNC(=S)NNc2ccccc2)cc1C,·,·,40µM*,23µM*,·,-6%
COc1ccccc1-c1c(C)nn2c(N3CCN(Cc4ccccc4)CC3)cc(C)nc12,1%,-23%,-2%,?,?,?
O=C(c1ccncc1)N1CCCC(n2cc(-c3nc(C4CC4)no3)nn2)C1 (stereo not drawn),·,·,14%,·,·,·
CC(C)CNC(=S)N(CCCO)Cc1cc2cc3c(cc2[nH]c1=O)OCO3,-12%,?,36%,-20%,?,?
CCOC(=O)c1c(NC(=O)COc2ncnc3ccccc23)sc(C(C)=O)c1C,?,?,-8%,13µM*,?,13µM*
COc1ccc(NC(=O)c2sc3nc(C(F)(F)F)cc(C)c3c2N)cc1OC,·,·,-23%,-6%,·,1%
Cc1ccccc1NC(=O)C1CCCN(S(=O)(=O)c2ccc3c(c2)C(C)(C)C(=O)N3C)C1 (stereo not drawn),7%,12%,18%,?,19%,8%
